KinaseGlo FLuc: counter-screen: inhibitors of Kinase-Glo firefly luciferase. hit rate 0.28% among 200,000. AID 1379. Kinase-Glo luciferase, ATP luminescence, 8 min. Potency, µM (doses to about 38.3 µM), for the others: top-dose activity change, negative = inhibition, most hits filed as inhibitors; also: % is scaled to controls: 0 for no effect and ±100 for the full control effect; nearly all actives have a fitted effect of over 60% in size
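Substrate mix (final 50 mM imidazole pH 7.2, 50 mM KCl, 7 mM MgCl2, 10 uM ATP, 0.01% Tween 20, 0.05% BSA) plus pin-tool compound, then Kinase-Glo detection mix; 8 min ambient, luminescence read.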
ELG1 genotox: induces genotoxicity in HEK293T cells with luciferase-tagged ELG1. HEK293T ELG1-luciferase reporter, luminescence, 16 h. Potency, µM (titrated, usually from 46 µM), for inactives: top-dose activity change, positive = activation, most hits filed as activators. AID 504466. hit rate 1.3% among 330,000; also: % of control where 0% means no effect; nearly all actives have a fitted effect of over 60% in size
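Quantitative HTS format in 1536-well plates. HEK293T ELG1-luciferase reporter cells receive test compound and are incubated 16 hr at 37 °C, 5% CO2; ONE-Glo added, 30 min room temperature, then luminescence read.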
SMN2 splice up: enhancers of SMN2 splice variant expression; HEK293 SMN2-luciferase splicing reporter, luminescence, 30-36 h; Potency, µM (top dose mostly 46.1 µM), inactives show at the top dose activity change, positive = activation, actives largely listed as activators; hit rate 2.8% among 210,000; AID 1458; also: % of control where 0% means no effect; nearly all actives have a fitted effect of over 55% in size
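HEK293 cells carry an SMN2 minigene-luciferase reporter in which exon 7 inclusion puts luciferase in frame. Cells were seeded at 2000 cells/well, attached for 10-12 hours, then exposed to compounds for 30-36 hours at 37C before ONE-Glo luminescence.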
Rab9 prom act: activators of Rab9 promoter | AID 485297 | Huh7 Rab9 promoter-luciferase reporter, luminescence, 24 h | Potency, µM (doses to about 9.22 µM), for the others: at the highest dose activation, negative = inhibition, hits mostly activators | hit rate 2.8% among 320,000; also: % of control where 0% means no effect; nearly all actives have a fitted effect of over 60% in size
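Cells were plated at 1500 per well in reduced-serum medium with 10% FBS and left 2 h. Compound in DMSO was then added for 24 h at 37 °C. Reporter signal was read by luminescence after 10 min with luciferase detection reagent.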
FLuc modulator: inhibits or activates purified firefly luciferase, miR-21 counter-screen | purified FLuc, Km substrates, luminescence inhibition | P08659 | hit rate 6.9% among 360,000 | Potency, µM (titrated, usually from 57.5 µM), without a hit: at the highest dose activity change, negative = inhibition, hits mostly inhibitors;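 also: plate controls were vehicle for no effect and reference inhibitor for full effect; nearly all actives have a fitted effect of over 55% in size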
Target sequence (P08659 whole entry, looked up): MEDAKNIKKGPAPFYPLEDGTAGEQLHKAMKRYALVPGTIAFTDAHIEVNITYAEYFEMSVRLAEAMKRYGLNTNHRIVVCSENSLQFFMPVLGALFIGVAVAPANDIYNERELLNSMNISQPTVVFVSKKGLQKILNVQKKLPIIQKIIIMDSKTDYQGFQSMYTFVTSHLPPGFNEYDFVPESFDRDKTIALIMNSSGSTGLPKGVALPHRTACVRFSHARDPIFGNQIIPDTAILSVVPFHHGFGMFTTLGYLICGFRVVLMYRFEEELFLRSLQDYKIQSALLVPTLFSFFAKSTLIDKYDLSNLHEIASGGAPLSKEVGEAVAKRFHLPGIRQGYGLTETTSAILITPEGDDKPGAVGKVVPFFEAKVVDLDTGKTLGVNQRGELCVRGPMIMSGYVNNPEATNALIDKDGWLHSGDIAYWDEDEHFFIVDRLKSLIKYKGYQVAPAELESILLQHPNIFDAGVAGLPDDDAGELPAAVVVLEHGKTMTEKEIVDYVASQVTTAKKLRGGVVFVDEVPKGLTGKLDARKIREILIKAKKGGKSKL
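Biochemical qHTS of compounds, final roughly 60 µM downward over six points, against 10 nM purified firefly luciferase using Km concentrations of substrates (10 uM D-luciferin, 10 uM ATP) in Tris acetate pH 7.5 buffer; luminescence output.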
NPC1 prom act: NPC1 promoter activation; Huh7 NPC1 promoter luciferase reporter, 24 h; Potency, µM (highest dose often 9.22 µM), without a hit: top-dose activation, most hits filed as activators; hit rate 2.4% among 320,000; AID 485313; also: % of control where 0% means no effect; nearly all actives have a fitted effect of over 60% in size
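Huh7 reporter cells (NPC1 promoter driving luciferase) are dosed with compound for 24 h at 37 °C, 5% CO2; luciferase detection reagent is then added and luminescence measured after 10 min at ambient temperature.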
* hit, by the source's call. An excerpt weighted towards active compounds, which were near 7.3% of everything screened. Calls follow the shape of the dose curve; as a rule, active = well fitted curve in the direction sought with a large enough effect; inconclusive = small, poorly fitted or top-dose-only effect, or another doubt; inactive = no such curve, though single readings can be large; an effect the other way counts as inactive or inconclusive. Potency is read from the fitted curve at half-maximal effect.

How did Nc1ccccc1NC(=O)NC(=O)c1ccccc1 do in these assays?
ELG1 genotox: inconclusive; Rab9 prom act: 2.2µM*; FLuc modulator: 11µM*; NPC1 prom act: inconclusive

What do the screens show for `COc1ccc(-c2cnc3n2CCCCC3)cc1`?
ELG1 genotox: -6%; Rab9 prom act: -10%; FLuc modulator: 1%; NPC1 prom act: -6%

Results for CC1=NN(c2ccccc2)C(=O)/C1=C/N(C)C ?
ELG1 genotox: 0%; Rab9 prom act: -1%; FLuc modulator: -17%; NPC1 prom act: -3%

What do the screens show for `CCc1cc(C(=O)Nc2nc(-c3ccccn3)cs2)sc1C`?
ELG1 genotox: 5%; Rab9 prom act: 24%; FLuc modulator: 12µM*; NPC1 prom act: 24%

Results for CC1C(=O)OC2CC34C5CC(C(C)(C)C)C36C(OC(=O)C6O)OC4(C(=O)O5)C21O (stereo not drawn) ?
KinaseGlo FLuc: 2%

How did Cc1ccnc(NC(=O)CNC(=O)c2cccs2)c1 do in these assays?
ELG1 genotox: 3%; Rab9 prom act: -4%; FLuc modulator: 1%; NPC1 prom act: 2%

Results for CCOC(=O)C1=NNC(C(=O)c2ccccc2)C1c1ccc(Cl)cc1 (stereo not drawn) ?
ELG1 genotox: 0%; Rab9 prom act: -3%; FLuc modulator: 27µM*; NPC1 prom act: -4%

How did O=C(NC(=S)Nc1ccc(Cl)cn1)c1cccs1 do in these assays?
KinaseGlo FLuc: -1%; ELG1 genotox: inconclusive; SMN2 splice up: 13µM*; Rab9 prom act: 5.6µM*; FLuc modulator: 3µM*; NPC1 prom act: inconclusive

How did CCn1cnc2cc(NCc3ccccc3Cl)ccc21 do in these assays?
ELG1 genotox: inconclusive; Rab9 prom act: inconclusive; FLuc modulator: 17µM*; NPC1 prom act: inconclusive

How did CCOc1ccc(NC(=O)c2ccccc2SC)cc1 do in these assays?
ELG1 genotox: inconclusive; Rab9 prom act: inconclusive; FLuc modulator: 17µM*; NPC1 prom act: inconclusive

Results for COc1ccc(/C=C/c2cc(C(F)(F)F)on2)cc1 ?
ELG1 genotox: 13%; Rab9 prom act: 0%; FLuc modulator: 6µM*; NPC1 prom act: 12%

How did CC(C)(C)c1cc(-c2nc(N)nc(N)n2)cc(C(C)(C)C)c1 do in these assays?
KinaseGlo FLuc: 1%; ELG1 genotox: 0%; SMN2 splice up: -2%; Rab9 prom act: -1%; FLuc modulator: -16%; NPC1 prom act: 0%

Results for Nc1ccc2nc(SCc3ccccc3F)sc2c1 ?
ELG1 genotox: inconclusive; Rab9 prom act: inconclusive; FLuc modulator: 1.7µM*; NPC1 prom act: 26%

What do the screens show for `CC(=O)Oc1ccc(C(=O)Nc2cc(C)on2)cc1`?
ELG1 genotox: inconclusive; Rab9 prom act: inconclusive; FLuc modulator: 15µM*; NPC1 prom act: inconclusive

How did CC1(C)CC(=O)C(N=Nc2ccc(F)cc2)=C(O)C1 do in these assays?
ELG1 genotox: inconclusive; Rab9 prom act: 21%; FLuc modulator: 15µM*; NPC1 prom act: -1%

Results for COCCCn1c(=N)c(C(=O)NCC2CCCO2)cc2c(=O)n3cc(C)ccc3nc21 (stereo not drawn) ?
SMN2 splice up: 3%; FLuc modulator: -3%

Results for Cc1ccc(Nc2nc(CSc3nnnn3C)cs2)cc1 ?
KinaseGlo FLuc: 1%; ELG1 genotox: inconclusive; SMN2 splice up: 11µM*; Rab9 prom act: 2.8µM*; FLuc modulator: 3.4µM*; NPC1 prom act: 3.5µM*

What do the screens show for `Cc1cccc(C(=O)Nc2ccc(-c3nc4ccccc4s3)cc2Cl)c1`?
FLuc modulator: -6%

Results for O=C(CCCN1C(=O)c2cccc3cccc(c23)C1=O)N1CCN(c2ccc(F)cc2)CC1 ?
KinaseGlo FLuc: 4%; ELG1 genotox: -16%; Rab9 prom act: -13%; FLuc modulator: 2%; NPC1 prom act: -8%

Results for COc1ccc(-c2cc(-c3ccc(Cl)cc3)n[nH]2)c(O)c1 ?
ELG1 genotox: inconclusive; Rab9 prom act: 2.5µM*; FLuc modulator: 6µM*; NPC1 prom act: 1.8µM*

What do the screens show for `Cc1c(C(=O)N/N=C/c2ccoc2)cccc1[N+](=O)[O-]`?
ELG1 genotox: -1%; Rab9 prom act: 1%; FLuc modulator: -10%; NPC1 prom act: -1%

What do the screens show for `CCCNC(=O)c1noc2c1CCc1cc(OC)ccc1-2`?
KinaseGlo FLuc: -5%; ELG1 genotox: inconclusive; SMN2 splice up: 11µM*; Rab9 prom act: 2µM*; FLuc modulator: 4.3µM*; NPC1 prom act: 1.4µM*

What do the screens show for `c1ccc(-c2nc(-c3nccc4ccccc34)oc2-c2ccccc2)cc1`?
ELG1 genotox: inconclusive; Rab9 prom act: 3.2µM*; FLuc modulator: 6µM*; NPC1 prom act: inconclusive

How did CCOC(=O)c1ccc(Nc2nc(N)c3cc(OC)c(OC)cc3n2)cc1 do in these assays?
ELG1 genotox: 13%; SMN2 splice up: 4%; Rab9 prom act: 8%; FLuc modulator: 7.6µM*; NPC1 prom act: 2%

How did COc1ccc(CCNC(=O)c2nc(-c3cccs3)no2)cc1OC do in these assays?
KinaseGlo FLuc: 1%; ELG1 genotox: -5%; SMN2 splice up: -42%; Rab9 prom act: -2%; FLuc modulator: -2%; NPC1 prom act: -6%

How did COc1ccc(OC)c(/C=C/C(=O)Nc2ccc(C(=O)OCCC(C)C)cc2)c1 do in these assays?
SMN2 splice up: -8%; FLuc modulator: 0%

What do the screens show for `Cc1cc(C)c(NC(=O)C2CCN(c3nnc(C)c4c(C)n(-c5ccccc5)nc34)CC2)c(C)c1`?
FLuc modulator: -6%

Results for Cc1cccn2cc(CNc3ccccc3)nc12 ?
KinaseGlo FLuc: -3%; ELG1 genotox: 21µM*; SMN2 splice up: 22µM*; Rab9 prom act: inconclusive; FLuc modulator: inconclusive; NPC1 prom act: inconclusive

Results for NCCCCCCN ?
SMN2 splice up: -6%

How did Cc1ccc(Nc2ncnc3onc(C)c23)cc1Cl do in these assays?
FLuc modulator: 1%

What do the screens show for `CCN(C(=O)Cn1cnc2onc(-c3ccc(F)cc3)c2c1=O)c1cc(C)ccc1C`?
FLuc modulator: -1%

Screens from PubChem BioAssay.
